{"source": "PubChem BioAssay (EPA / NIEHS)", "note": "Values joined by “and” are separate entries in the source; they are usually repeats but may differ in a detail not shown here. Equal entries are not always repeated. Active and inactive are the calls of the source. The calls were made as follows: active = hit-call score of the fitted dose curve at least 0.9, where 1 is the maximum; inactive = score below 0.9.", "data": [{"read-out": "Monocyte Chemoattractant Protein-1 (MCP1), CCL2 (gene 6347)", "assay": "BSK_SAg_MCP1: BioMAP Diversity Plus: SAg Assay for Monocyte Chemoattractant Protein-1 (MCP1) Biomarker Activity (AID 2283090)", "conditions": "primary human HUVEC with PBMC; actives raise or lower the signal", "how_it_was_run": "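Values derive from bidirectional fitting of ELISA-measured MCP1 against DMSO controls. Readings were taken 24 h after dosing human vascular endothelial cells co-cultured with peripheral blood mononuclear cells under superantigen stimulation.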", "values": [{"compound": "CC/C(=C(\\c1ccccc1)c1ccc(OCCN(C)C)cc1)c1ccccc1", "AC50": "10.4 µM (active) and 10.1 µM (active)"}, {"compound": "CC(=O)CCC=C(C)CCC=C(C)C", "outcome": "inactive"}, {"compound": "CC(C)Cc1ccc(C(C)C(=O)O)cc1", "note": "(stereo unspecified)", "outcome": "inactive"}, {"compound": "CC(C)(CO)CO", "outcome": "inactive"}, {"compound": "OCC(F)(OC(F)(F)C(F)(OC(F)(F)C(F)(F)C(F)(F)F)C(F)(F)F)C(F)(F)F", "note": "(stereo unspecified)", "AC50": "2.27 µM (active) and 1.92 µM (active)"}, {"compound": "C=C(C)C(=O)OCCC(F)(F)C(F)(F)C(F)(F)C(F)(F)C(F)(F)C(F)(F)C(F)(F)C(F)(F)F", "outcome": "inactive"}, {"compound": "CC(C)CCCC(C)(C)O", "outcome": "inactive"}, {"compound": "C#C[C@]1(O)CC[C@H]2[C@@H]3CCc4cc(O)ccc4[C@H]3CC[C@@]21C", "AC50": "5.56 µM (active)"}, {"compound": "c1ccc(OCCOc2ccccc2)cc1", "outcome": "inactive"}, {"compound": "CCCO[Si](OCCC)(OCCC)OCCC", "outcome": "inactive"}, {"compound": "CCCCCCCC1CCCC1=O", "note": "(stereo unspecified)", "outcome": "inactive"}, {"compound": "c1ccc2c(c1)-c1ccc3ccc4cccc5cc-2c1c3c45", "outcome": "inactive"}, {"compound": "NC(=O)c1c(Cl)cccc1Cl", "outcome": "inactive"}, {"compound": "CC1=CC(C)C(C=O)C(C)C1", "note": "(stereo unspecified) (tested in a mixture with another compound)", "outcome": "inactive"}, {"compound": "CC=CC(=O)C1=C(C)C=CCC1(C)C", "outcome": "inactive"}, {"compound": "O=C(O)C(F)(F)OC(F)(F)C(F)(F)OC(F)(F)C(F)(F)C(F)(F)C(F)(F)F", "outcome": "inactive"}, {"compound": "C=CC(=O)OCC(CO)(COC(=O)C=C)COC(=O)C=C", "AC50": "0.686 µM (active)"}, {"compound": "c1ccc(Sc2ccccc2)cc1", "AC50": "8 µM (active)"}, {"compound": "CC(=O)c1ccc(C)cc1", "outcome": "inactive"}, {"compound": "CCCCCCCCCC(=O)OCC", "outcome": "inactive"}, {"compound": "CC1(C)[C@H](C=C(Cl)Cl)[C@H]1C(=O)OCc1cccc(Oc2ccccc2)c1", "outcome": "inactive"}, {"compound": "O=C(O)C(F)(F)C(F)(F)C(F)(F)C(F)(F)C(F)(F)C(F)(F)C(F)(F)C(F)F", "outcome": "inactive"}, {"compound": "OCCN1CCOCC1", "outcome": "inactive"}, {"compound": "COC(=O)c1ccc(C(=O)OC)cc1", "outcome": "inactive"}]}, {"read-out": "E-selectin (Homo sapiens) (UniProt P16581)", "assay": "BSK_SAg_Eselectin: BioMAP Diversity Plus: SAg Assay for Eselectin Biomarker Activity (AID 2283091)", "conditions": "primary human HUVEC with PBMC; actives raise or lower the signal", "how_it_was_run": "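Endpoint values derive from bidirectional fitting relative to DMSO, using ELISA-measured E-selectin in a human vascular co-culture (umbilical vein endothelium plus PBMC) sampled 24 h after dosing.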", "values": [{"compound": "CC(C)(CO)CO", "outcome": "inactive"}, {"compound": "CCCCCCCC1CCCC1=O", "note": "(stereo unspecified)", "outcome": "inactive"}, {"compound": "CC=CC(=O)C1=C(C)C=CCC1(C)C", "outcome": "inactive"}, {"compound": "COC(=O)c1ccc(C(=O)OC)cc1", "outcome": "inactive"}]}, {"read-out": "Monokine induced gamma interferon (MIG), CXCL9 (gene 4283)", "assay": "BSK_SAg_MIG: BioMAP Diversity Plus: SAg Assay for Monokine induced gamma interferon (MIG) Biomarker Activity (AID 2283092)", "conditions": "primary human HUVEC with PBMC; actives raise or lower the signal", "how_it_was_run": "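ELISA readout of MIG/CXCL9; primary human umbilical vein endothelial cells co-cultured with peripheral blood mononuclear cells; 24 h post-dose; gain/loss fit vs DMSO baseline.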", "values": [{"compound": "CC/C(=C(\\c1ccccc1)c1ccc(OCCN(C)C)cc1)c1ccccc1", "AC50": "14.1 µM (active) and 11.3 µM (active)"}, {"compound": "CC(=O)CCC=C(C)CCC=C(C)C", "outcome": "inactive"}, {"compound": "CC(C)Cc1ccc(C(C)C(=O)O)cc1", "note": "(stereo unspecified)", "outcome": "inactive"}, {"compound": "CC(C)(CO)CO", "outcome": "inactive"}, {"compound": "OCC(F)(OC(F)(F)C(F)(OC(F)(F)C(F)(F)C(F)(F)F)C(F)(F)F)C(F)(F)F", "note": "(stereo unspecified)", "outcome": "inactive"}, {"compound": "C=C(C)C(=O)OCCC(F)(F)C(F)(F)C(F)(F)C(F)(F)C(F)(F)C(F)(F)C(F)(F)C(F)(F)F", "outcome": "inactive"}, {"compound": "CC(C)CCCC(C)(C)O", "outcome": "inactive"}, {"compound": "C#C[C@]1(O)CC[C@H]2[C@@H]3CCc4cc(O)ccc4[C@H]3CC[C@@]21C", "outcome": "inactive"}, {"compound": "c1ccc(OCCOc2ccccc2)cc1", "outcome": "inactive"}, {"compound": "CCCO[Si](OCCC)(OCCC)OCCC", "outcome": "inactive"}, {"compound": "CCCCCCCC1CCCC1=O", "note": "(stereo unspecified)", "outcome": "inactive"}, {"compound": "c1ccc2c(c1)-c1ccc3ccc4cccc5cc-2c1c3c45", "outcome": "inactive"}, {"compound": "NC(=O)c1c(Cl)cccc1Cl", "outcome": "inactive"}, {"compound": "CC1=CC(C)C(C=O)C(C)C1", "note": "(stereo unspecified) (tested in a mixture with another compound)", "outcome": "inactive"}, {"compound": "CC=CC(=O)C1=C(C)C=CCC1(C)C", "outcome": "inactive"}, {"compound": "O=C(O)C(F)(F)OC(F)(F)C(F)(F)OC(F)(F)C(F)(F)C(F)(F)C(F)(F)F", "outcome": "inactive"}, {"compound": "C=CC(=O)OCC(CO)(COC(=O)C=C)COC(=O)C=C", "AC50": "601 nM (active)"}, {"compound": "c1ccc(Sc2ccccc2)cc1", "AC50": "34500 nM (active)"}, {"compound": "CC(=O)c1ccc(C)cc1", "outcome": "inactive"}, {"compound": "CCCCCCCCCC(=O)OCC", "outcome": "inactive"}, {"compound": "CC1(C)[C@H](C=C(Cl)Cl)[C@H]1C(=O)OCc1cccc(Oc2ccccc2)c1", "outcome": "inactive"}, {"compound": "O=C(O)C(F)(F)C(F)(F)C(F)(F)C(F)(F)C(F)(F)C(F)(F)C(F)(F)C(F)F", "outcome": "inactive"}, {"compound": "OCCN1CCOCC1", "outcome": "inactive"}, {"compound": "COC(=O)c1ccc(C(=O)OC)cc1", "outcome": "inactive"}]}, {"read-out": "not listed separately", "assay": "BSK_SAg_PBMCCytotoxicity: PBMC Cytotoxicity Assessment in the BioMAP Diversity Plus: SAg Assay (AID 2283093);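 also: fitted both ways against DMSO so a hit may be loss or gain of signal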;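 as to AC50: PBMC superantigen activated with SEB plus TSST-1 one hour after compound addition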", "conditions": "primary human HUVEC with PBMC", "how_it_was_run": "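Alamar Blue reduction (6 h, ex/em 546/580 nm) read after 90 h culture of PBMC pre-dosed 1 h then stimulated with SEB plus TSST-1, 20 ng/mL each. Gain or loss of signal fitted relative to DMSO.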", "values": [{"compound": "CC/C(=C(\\c1ccccc1)c1ccc(OCCN(C)C)cc1)c1ccccc1", "AC50": "6.22 µM (active) and 6.86 µM (active)"}, {"compound": "CC(=O)CCC=C(C)CCC=C(C)C", "outcome": "inactive"}, {"compound": "CC(C)Cc1ccc(C(C)C(=O)O)cc1", "note": "(stereo unspecified)", "outcome": "inactive"}, {"compound": "CC(C)(CO)CO", "outcome": "inactive"}, {"compound": "OCC(F)(OC(F)(F)C(F)(OC(F)(F)C(F)(F)C(F)(F)F)C(F)(F)F)C(F)(F)F", "note": "(stereo unspecified)", "AC50": "2.03 µM (active) and 1.97 µM (active)"}, {"compound": "C=C(C)C(=O)OCCC(F)(F)C(F)(F)C(F)(F)C(F)(F)C(F)(F)C(F)(F)C(F)(F)C(F)(F)F", "outcome": "inactive"}, {"compound": "CC(C)CCCC(C)(C)O", "outcome": "inactive"}, {"compound": "C#C[C@]1(O)CC[C@H]2[C@@H]3CCc4cc(O)ccc4[C@H]3CC[C@@]21C", "outcome": "inactive"}, {"compound": "c1ccc(OCCOc2ccccc2)cc1", "outcome": "inactive"}, {"compound": "CCCO[Si](OCCC)(OCCC)OCCC", "outcome": "inactive"}, {"compound": "CCCCCCCC1CCCC1=O", "note": "(stereo unspecified)", "outcome": "inactive"}, {"compound": "c1ccc2c(c1)-c1ccc3ccc4cccc5cc-2c1c3c45", "outcome": "inactive"}, {"compound": "NC(=O)c1c(Cl)cccc1Cl", "outcome": "inactive"}, {"compound": "CC1=CC(C)C(C=O)C(C)C1", "note": "(stereo unspecified) (tested in a mixture with another compound)", "outcome": "inactive"}, {"compound": "CC=CC(=O)C1=C(C)C=CCC1(C)C", "outcome": "inactive"}, {"compound": "O=C(O)C(F)(F)OC(F)(F)C(F)(F)OC(F)(F)C(F)(F)C(F)(F)C(F)(F)F", "outcome": "inactive"}, {"compound": "C=CC(=O)OCC(CO)(COC(=O)C=C)COC(=O)C=C", "AC50": "0.0476 µM (active)"}, {"compound": "c1ccc(Sc2ccccc2)cc1", "AC50": "33.9 µM (active)"}, {"compound": "CC(=O)c1ccc(C)cc1", "outcome": "inactive"}, {"compound": "CCCCCCCCCC(=O)OCC", "AC50": "34.1 µM (active)"}, {"compound": "CC1(C)[C@H](C=C(Cl)Cl)[C@H]1C(=O)OCc1cccc(Oc2ccccc2)c1", "outcome": "inactive"}, {"compound": "O=C(O)C(F)(F)C(F)(F)C(F)(F)C(F)(F)C(F)(F)C(F)(F)C(F)(F)C(F)F", "outcome": "inactive"}, {"compound": "OCCN1CCOCC1", "outcome": "inactive"}, {"compound": "COC(=O)c1ccc(C(=O)OC)cc1", "outcome": "inactive"}]}]}
